tested on: Plasmodium falciparum; test: GSK_TCMDC: Inhibition of Plasmodium falciparum Dd2 in whole red blood cells, using parasite LDH activity as an index of growth. Test compounds present at 2uM; type: functional

Compound	Inhibition [%]
O=C(Nc1ccc([N+](=O)[O-])cc1Br)c1cc2ccccc2nc1Cl	68
Cc1ccccc1C1CCN(c2ccc(C(=O)Nc3ccccc3)cn2)CC1.O=C(O)C(F)(F)F	94
COc1ccc(-n2cc(C(=O)c3cc(Br)ccc3O)cc(C#N)c2=O)cc1Cl	23
O=S(=O)(Nc1ccc(CCN2CCC(N3CCCCC3)CC2)cc1)c1cccc(C(F)(F)F)c1	15
CC1CCCN(S(=O)(=O)c2cc(Br)cc3c2N(C(=O)C2CC2)CC3)C1 (centres undefined)	70
CC(C)(C)c1ccc2[nH]c(-c3ccc(C(=O)NCc4cccc(C(F)(F)F)c4)cc3)nc2c1	26
Cc1cc(C(=O)CN2C(=O)NC3(CCCc4ccccc43)C2=O)c(C)n1Cc1ccc(F)cc1 (centres undefined)	53
O=C(Nc1ccc2c(c1)OCCO2)c1cc(-c2cccnc2)nc2ccc(Cl)cc12	27
Cc1c(Cn2nc(Cl)c(N3CCNCC3)cc2=O)cccc1NC(=O)Nc1ccc(-c2ccccc2)cc1.O=C(O)C(F)(F)F	29
C=CCc1cc(Cc2cnc(N)nc2N)cc(CCC)c1OC	1
Cl.Clc1cc(Br)ccc1-c1ccc(CNCC2CCNCC2)o1	39
CCN(CC)CCCN(Cc1ccc(-c2ccc(C(F)(F)F)cc2)cc1)C(=O)Cn1c(SCc2cccc(F)c2F)cc(=O)c2ccccc21.O=C(O)C(O)C(O)C(=O)O	82
C=CCN1CCC(N(Cc2cccc(Oc3ccccc3)c2)C(=O)C(c2ccccc2)c2ccccc2)CC1	79
CC(=O)Nc1ccc2[nH]cc(C3CCN(CC4CCC(NC(=O)/C=C/c5ccc(Cl)c(Cl)c5)CC4)CC3)c2n1 (centres undefined)	79
Cl.NC(=O)c1cccc(Nc2nccc(Nc3ccc(Oc4cccc(Cl)c4)c(Cl)c3)n2)c1	12
Cl.O=c1cc(NCCCNCc2sc(Br)c(Br)c2Br)[nH]c2ccccc12	38
Cc1cccc2nc(-c3cccc(-c4ccc(NC(=O)CN5CCN(C)CC5)cc4)c3)[nH]c12	99
O=C(N[C@@H](Cc1ccccc1)C(=O)NCc1cccc2ccccc12)c1ccc(O)c(-c2ccc(Cl)c(Cl)c2)c1	97
CCN(CC)CCN(Cc1ccc(-c2ccc(C(F)(F)F)cc2)cc1)C(=O)Cn1c(CCc2cc(F)c(F)cc2F)nc(=O)c2ccccc21.O=C(O)C(O)C(O)C(=O)O	50
Cc1cc(NC(=O)Nc2ccc3ncccc3c2)c2ccccc2n1	27

Compound	Inhibition [%]
CC1(C)N=C(N)N=C(N)N1c1ccc(Cl)c(Cl)c1.Cl	56
C[C@@H](CNc1ccnc(Nc2ccc3[nH]c(=O)[nH]c3c2)n1)c1ccccc1	1
CCOC(=O)NC1=NC(=N)N(OCCCOc2cc(Cl)c(Cl)cc2Cl)C(C)(C)N1	94
COC(=O)c1ccc(OCC(C)NCC(O)c2cccc(C(F)(F)F)c2)cc1.O=C(O)/C=C/C(=O)O (centres undefined)	81
CC(C)CNCc1cccc(-c2ccc(CN(CCCN3CCN(C)CC3)C(=O)/C=C/c3ccccc3)cc2)c1.O=C(O)C(F)(F)F	90
Cc1cccc2nc(-c3ccc(-c4cccc(CNCCNC(=O)c5ccnn5C)c4)cc3)[nH]c12.O=C(O)C(F)(F)F	92
O=C(CSc1nccn1C1CCCC1)Nc1cc(C(F)(F)F)ccc1Cl	94
Cc1nc(-c2cccc(Nc3nccc(NCC(O)c4cccc(C(F)(F)F)c4)n3)c2)cs1 (centres undefined)	99
CC(C)n1c(CC2CCN(CC3CCN(C(=O)/C=C/c4ccc(Cl)c(Cl)c4)CC3)CC2)nc2ccccc21	23
COC(=O)c1cccc(CNCc2cccc(-c3cccc(-c4nc5ccccc5[nH]4)c3)c2)c1.O=C(O)C(F)(F)F	58
CN1CCN(c2ccnc3cc4c(cc23)N(C(=O)Nc2ccc(-c3ccncc3)c3ccccc23)CC4)CC1.Cl	97
N#CN1CC[C@@H](NS(=O)(=O)Cc2ccc(Cl)c(Cl)c2)C1	94
COc1ccc(NC(=O)[C@H](Cc2ccccc2)Nc2cc(C)nc(NCC3CCCCC3)n2)cc1.O=C(O)C(F)(F)F	83
O=C(NC1CCN(Cc2ccccc2)CC1)c1cccc(-c2nc3ccc(Cl)cc3[nH]2)c1	0
CCn1c(Sc2ccc([N+](=O)[O-])c(C#N)c2)nnc1-c1ccc(Cl)cc1	7
Cc1cccc2nc(-c3ccc(-c4ccc(NC(=O)NCc5ccc(F)cc5)cc4)cc3)[nH]c12	99
OC(c1nnc(S)n1-c1ccccc1)C(O)c1nnc(S)n1-c1ccccc1 (centres undefined)	89
CC(C)C[C@H](NC(=O)c1cc2ccccc2s1)C(=O)N[C@H]1CCN(Cc2ccc(I)c(OCCN3CCCC3)c2)C1.O=C(O)C(F)(F)F	88
CCCCc1ccc2[nH]c(NC(=O)OC)nc2c1 [PARBENDAZOLE]	1
